MCF10A rerep = A quantitative high throughput screen for small molecules that induce DNA re-replication in MCF 10a normal breast cells. 2.9% of 350,000 active. MCF 10A DNA re-replication, Hoechst nuclear intensity, 48 h. Potency, µM (highest dose often 46.1 µM), hits mostly activators; note: nearly all actives have a fitted effect of over 50% in size
SW480 rerep = A quantitative high throughput screen for small molecules that induce DNA re-replication in SW480 colon adenocarcinoma cells; SW480 DNA re-replication, Hoechst DNA content imaging, 48 h; Potency, µM (top dose mostly 46.1 µM), actives largely listed as activators; 1.8% of 340,000 active; AID 624297, 2012; note: nearly all actives have a fitted effect of over 55% in size
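DNA re-replication was detected as more nuclei of elevated Hoechst intensity after 48 hr exposure to compound (23 nL pinned per well of 250 cells).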
DT40 TDP1 CPT = qHTS for Inhibitors of human tyrosyl-DNA phosphodiesterase 1 (TDP1): qHTS in cells in presence of CPT; chicken DT40 Tdp1-/-;hTDP1 cells + 20 nM CPT, ATP luminescence, 48 h; Potency, µM (highest dose often 46.2 µM), most hits filed as inhibitors; 12% of 420,000 active; AID 686979, 2013; note: nearly all actives have a fitted effect of over 55% in size
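Cell growth measured by CellTiter-Glo luminescence after a minimum 48 h, 37 C compound exposure with 20 nM CPT in Tdp1-knockout DT40 cells stably expressing hTDP1, seeded 400/well; qHTS titration format.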
BCR signal inh = qHTS Assay to Find Inhibitors of Chronic Active B-Cell Receptor Signaling; 0.05% of 340,000 active; Potency, µM (highest dose often 46.1 µM), most hits filed as inhibitors; ABC-DLBCL IkBa-CBG/CBR reporter, luminescence ratio, 4 h; AID 493014, 2011; active = well fitted inhibition curve with a large enough effect in the signal ratio, with a control signal flat, not every such curve was filed as active; inconclusive = small, poorly fitted or top-dose-only effect, or effect the other way, or a change in a side signal; the % refers to the signal ratio
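Concentration-response series (up to 46 uM) were applied to TMD8 dual-reporter cells for 4 h at 37C with doxycycline. Green/red ratio, after filter-overlap correction, defined %Activity; red signal alone was normalised to basal cells and zero luminescence.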
IL-1B inflam inh = qHTS for Inhibitors of Inflammasome Signaling: IL-1-beta AlphaLISA Primary Screen. 4.7% of 360,000 active. THP-1 LPS/ATP IL-1B secretion, AlphaLISA, 16 h; hits give low values. AID 743279, 2014. activity change, % at 57.5 µM; in the data active = activity change below about -50%; inconclusive = mostly about -30% to -49%
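THP-1 cells pretreated 1 hr with compounds (up to 57.5 uM final), then stimulated with LPS (250 ng/mL final) plus ATP (1.25 mM final); secreted IL-1B measured by AlphaLISA after 16 hr, decreased signal indicating inhibition.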
TDP1 cell noCPT = qHTS for Inhibitors of human tyrosyl-DNA phosphodiesterase 1 (TDP1): qHTS in cells in absence of CPT | 15% of 420,000 active | DT40 Tdp1-/- hTDP1 cells, no CPT, ATP luminescence, 48 h | Potency, µM (top dose mostly 46.2 µM), actives largely listed as inhibitors | AID 686978, 2013; note: nearly all actives have a fitted effect of over 55% in size
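DT40 Tdp1-/-;hTDP1 cells, no CPT (DMSO vehicle only), 400 cells/well; compounds pin-transferred; ≥48 hr, 37 °C; CellTiter-Glo 30 min RT dark, luminescence read.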
A number is an active result; - = inactive; ? = inconclusive; . = no result given; [ ] = remark or other dose. Only some compounds are listed: those with a hit (about 19% of all), similar ones and a draw of the others. Unless noted, calls come from the whole dose curve; as a rule, active = well fitted curve in the direction sought with a large enough effect; inconclusive = small, poorly fitted or top-dose-only effect, or another doubt; inactive = no such curve, though single readings can be large; an effect the other way counts as inactive or inconclusive.

SMILES | MCF10A rerep | SW480 rerep | DT40 TDP1 CPT | BCR signal inh | IL-1B inflam inh | TDP1 cell noCPT
COc1ccccc1NC(=O)Nc1ccnn1C1CCN(C(=O)C2CCOC2)CC1 (configuration not stated) | . | . | - | . | - | -
O=C(COc1ccc(-c2ccccc2)cc1)NNC(=O)Nc1ccc(F)cc1F | - | - | - | - | - | -
CC(C)NC(=S)N/N=C/c1cc(Br)ccc1O | ? | ? | 4.61µM | - | - | 4.61µM
CC1CCc2c(sc3ncnc(SCC(=O)c4ccccc4)c23)C1 (configuration not stated) | - | - | - | - | - | ?
CCOc1ccc(CCNC(=O)CSc2nc3ccccc3nc2Cc2ccc(C)cc2)cc1OCC | . | . | - | . | . | -
Cc1ccc(C)c(NC(=O)Cc2nc(CCl)cs2)c1 | - | - | 26µM | - | - | 21µM
COc1ccc(CNC(=O)C2CCCN(Cc3nc(-c4cccc(C)c4)oc3C)C2)cc1 (configuration not stated) | - | - | 13µM | - | ? | 13µM
O=C(NCc1ccco1)c1ccc2c(c1)N(Cc1c(F)cccc1Cl)C(=O)c1ccccc1S2 | . | . | ? | . | . | 16µM
COc1ccc([C@H]2C[C@H](O)[C@@H](n3cc(-c4ccc(F)cc4)nn3)CN2C(=O)C2CCCCC2)cc1 | . | . | - | . | - | -
CCOc1c2c(c(-c3ccc4c(c3)OCO4)c3cc(OC)c(OC)cc13)C(=O)OC2 | . | . | 0.89µM | . | . | 0.56µM
COc1ccc(C(=O)N2CCN(c3cccc(Cl)c3)CC2)c(OC)c1 | 18µM | ? | 16µM | - | - | 12µM
COc1ccccc1C(=O)N1CCCC(C)(C(=O)NS(=O)(=O)C2CC2)C1 (configuration not stated) | . | . | ? | . | - | 1.6µM
CC1(C(=O)O)CCCN(C(=O)C2(c3ccc(Cl)cc3)CCCC2)C1 (configuration not stated) | . | . | - | . | - | -
O=C(COc1ccc(Cl)cc1)Nc1nnc(-c2ccc3c(c2)CCCC3)o1 | - | - | - | - | - | 5.8µM
O=C(NCc1ccc(F)cc1)c1ccccc1OCc1ccccc1 | ? | - | - | ? | - | ?
N#Cc1ccccc1COc1cccc2c1CCCC2O (configuration not stated) | ? | - | ? | - | - | 14.6µM
COc1cccc(/C=C2\SC(=S)N(CC3CCCO3)C2=O)c1 (configuration not stated) | ? | - | - | ? | -71 | -
C(=C\n1nnc2ccccc21)/c1ccc[nH]1 | - | ? | 18µM | ? | - | 23µM
NNC(=O)c1cc(-c2ccco2)[nH]n1 | - | - | - | ? | - | -
Fc1ccccc1CNc1ccc(Cl)cc1 | - | - | - | ? | - | -
CN1CCN(C(=O)c2cc3cc(Cl)ccc3[nH]2)CC1 | - | - | - | - | - | -
Cc1cc(C(=O)COC(=O)c2ccc(CO)cc2)c(C)n1CC1COc2ccccc2O1 (configuration not stated) | - | - | 23µM | - | - | ?
Nc1ccc(OCc2ccccc2)cc1[N+](=O)[O-] | - | - | - | . | - | -
O=C(NC1CC1)c1cc(-c2ccco2)nc2ccccc12 | - | - | - | - | - | -
Cc1cc(C)nc(N/C(=N\S(=O)(=O)Cc2ccccc2)Nc2ccccc2Br)n1 | 4.1µM | ? | 21µM | - | - | 21µM
C=CCN1C(=O)/C(=C\c2cccs2)C(C(=O)OC)=C1C | ? | - | - | - | - | -

Assay outcomes as filed in PubChem BioAssay.
